In PubChem BioAssay (EPA / NIEHS):
Results filed as inconclusive are left out. The source made the active and inactive calls. Rule for the calls: active = hit-call score of the fitted dose curve at least 0.9, where 1 is the maximum; inconclusive = response in the unintended direction; inactive = score below 0.9.

biological target: Nuclear receptor subfamily 4 group A member 2 (Homo sapiens) (UniProt P43354); assay: ATG_NURR1_TRANS: Attagene TRANS-FACTORIAL HepG2 Assay for human Nuclear Receptor Related Protein 1 (NURR1) (AID 2282985); settings: HepG2 Attagene TRANS reporter, mRNA readout
Sequence (P43354 whole entry, looked up): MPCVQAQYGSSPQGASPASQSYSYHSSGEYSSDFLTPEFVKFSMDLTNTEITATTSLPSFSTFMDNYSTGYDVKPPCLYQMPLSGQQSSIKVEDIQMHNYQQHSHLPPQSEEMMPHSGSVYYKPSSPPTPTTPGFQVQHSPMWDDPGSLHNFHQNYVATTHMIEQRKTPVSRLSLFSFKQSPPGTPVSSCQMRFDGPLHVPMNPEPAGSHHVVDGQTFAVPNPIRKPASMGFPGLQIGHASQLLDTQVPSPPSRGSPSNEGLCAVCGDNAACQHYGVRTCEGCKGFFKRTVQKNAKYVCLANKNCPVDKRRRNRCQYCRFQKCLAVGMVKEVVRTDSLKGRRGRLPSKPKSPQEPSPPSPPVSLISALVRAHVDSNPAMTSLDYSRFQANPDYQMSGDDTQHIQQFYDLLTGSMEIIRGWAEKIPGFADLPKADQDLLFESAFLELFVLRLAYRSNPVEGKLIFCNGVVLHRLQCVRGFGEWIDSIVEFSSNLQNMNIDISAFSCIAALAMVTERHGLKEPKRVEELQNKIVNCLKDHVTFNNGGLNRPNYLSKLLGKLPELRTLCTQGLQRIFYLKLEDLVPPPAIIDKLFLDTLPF
Procedure: ATG_TRANS is a cell-based, multiplexed-readout assay that uses HepG2, a human liver cell line, with measurements taken at 24 hours after chemical dosing in a 24-well plate.ATG_NURR1_TRANS is one of 30 assay component(s) measured or calculated from the ATG_TRANS assay. It is designed to make measurements of mRNA induction, a form of inducible reporter, as detected with fluorescence intensity signals by Reverse transcription polymerase chain reaction (RT-PCR) and Capillary electrophoresis technology.Data from the assay component ATG_NURR1_TRANS was analyzed into 1 assay endpoint. This assay endpoint, ATG_NURR1_TRANS, was analyzed in the positive analysis fitting direction relative to DMSO as the negative control and baseline of activity. Using a type of inducible reporter, measures of mRNA for gain-of-signal activity can be used to understand the reporter gene at the transcription factor-level as they relate to the gene NR4A2. Furthermore, this assay endpoint can be referred to as a primary readout, because this assay has produced multiple assay endpoints where this one serves a reporter gene function. To generalize the intended target to other relatable targets, this assay endpoint is annotated to the nuclear receptor intended target family, where the subfamily is orphan.
Human liver HepG2 cells are transiently transfected with multiple reporter transcription units (MRTUs) in 6-well plates using FuGene 6 reagent (Roche; 3 ml FuGene/1 mg DNA). The MRTU constructs are regulated by a cis-regulating element (promoter). […] A major difference between the CIS and TRANS system is that in CIS activities of endogenous TFs are measured, whereas the TRANS assay evaluates changes in activities of exogenous, chimeric NR-Gal4 proteins. […] At the end of 24 hour incubation, total RNA was isolated using TriZol reagent (Invitrogen). The isolated RNA is then reverse-transcribed using oligo(dT) primer and Mo-MLV reverse transcriptase (Invitrogen) with DNAse I (Ambion) treatment for 30 min. The one-tenth of the produced cDNA was amplified by PCR using Taq DNA polymerase (Invitrogen) and two reporter sequence-specific primers. The PCR products were fluorescently labeled by primer extension with 6-arboxyfluorescein (6-FAM) 5'-labeled reporter sequence-specific primer (2 min at 95 C, 20 s at 68 C and 10 min at 72 C) and these products were digested with 5U of HpaI (New England Biolabs) for 2h at 37 C. The fragments were purified using Qiaquick PCR columns (Qiagen), analyzed on an ABI 3130xL genetic analyzer (Applied Biosystems) with peak positions identified by using a set of X-rhodamine (ROX)-labeled MapMarker1000 molecular weight standards (BioVentures). The raw capillary electrophoresis data was processed using Attagraph software (Attagene).

SMILES	outcome	AC50
CC1=C(CC=O)C(C)(C)CCC1	inactive	–
COC(=O)c1ccccc1	inactive	–
CCCC(=O)OC/C=C(\C)CCC=C(C)C	inactive	–
CCOC(=O)c1ccccc1	inactive	–
O=C(O)c1cc(Cl)cc(Cl)c1O	inactive	–
CCC(C)NC(N)=O (stereo not given)	inactive	–
CCCCC(CC)COC(=O)CS (stereo not given)	inactive	–
CCCCCC[C@@H](O)C/C=C\CCCCCCCC(=O)O	–	108 µM (active)
CN1CCCC1	inactive	–
OCCc1ccccn1	inactive	–
CC(C)(C)NC(=O)[C@@H]1CN(Cc2cccnc2)CCN1C[C@@H](O)C[C@@H](Cc1ccccc1)C(=O)N[C@H]1c2ccccc2C[C@H]1O	inactive	–
Nc1nnc(-c2ccc([N+](=O)[O-])o2)o1	inactive	–
O=[N+]([O-])c1ccc2nc[nH]c2c1	inactive	–
CCO[Si](OCC)(OCC)c1ccccc1	inactive	–
O=C(O)c1nc(Cl)c(Cl)c(Cl)c1Cl	inactive	–
CCCOCCC	inactive	–
O=C(OCc1ccccc1)c1ccccc1	inactive	–
CC/C=C\CC/C=C/C(OCC)OCC	inactive	–
CCCCCCCCCCCCCC	inactive	–
CC(=O)OC(C)(C)Cc1ccccc1	inactive	–

SMILES	outcome	AC50
CCCCCCOC(=O)CCCCCCCC(=O)OCCCCCC	inactive	–
O=C1CCCCCCCCCCCCCC1	–	25.7 µM (active)
C=C(C)C(=O)OCCCCCC	inactive	–
COc1ccccc1OCC(O)CO (stereo not given)	inactive	–
CCCCCCCCCCCCCCCCCC[N+](C)(C)C	inactive	–
Cc1cc(-n2nc3ccc(Cl)cc3n2)c(O)c(C(C)(C)C)c1	inactive	–
CC1=C(CC(=O)O)c2cc(F)ccc2/C1=C\c1ccc(S(C)=O)cc1 (stereo not given)	inactive	–
CC(C)CC(=O)CC(C)CC(C)C (stereo not given)	inactive	–
CCCCCCCC#N	inactive	–
COCCCN	inactive	–
O=C(C1CCCCC1)N1CC(=O)N2CCc3ccccc3C2C1 (stereo not given)	inactive	–
C=CC(C)(CCC=C(C)C)OC(=O)c1ccccc1 (stereo not given)	inactive	–
Oc1cccc2ccccc12	inactive	–
CN(C)Cc1cc(C(C)(C)C)c(O)c(C(C)(C)C)c1	–	29.1 µM (active)
CN(C)N=Nc1ccccc1	inactive	–
CC1=NN(c2cc(Cl)c(S(=O)(=O)O)cc2Cl)C(=O)C1N=Nc1ccc(S(=O)(=O)O)cc1 (stereo not given)	inactive	–
CCCCn1cc[n+](C)c1	inactive	–
CC(=O)Nc1c(I)c(NC(C)=O)c(I)c(C(=O)O)c1I	inactive	–
CO[Si](CCCNCCN)(OC)OC	inactive	–
CCC(=O)OCc1ccc(OC)cc1	inactive	–
